Several values for one entry are separate records, joined by “and”; a condition that tells them apart may be missing. Equal values may be shown once. The panel holds about 83,000 compounds, 20% with a hit somewhere; the sample as a whole holds those more often.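 Cells were grown in 96-well plates and exposed to the test compound at a single concentration for 48 hours; results are reported as percent growth, with values below 10 considered active.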 Activity calls are given as the source filed them.

For the assay, the system named is HL-60(TB) leukemia. As to the kind of experiment: NCI-60 one-dose screen, 48 h (100 = growth as untreated, 0 = no growth, -100 = all killed). The settings on record: 10 µM unless noted.
As for `COc1cc(Cl)cc(-c2nn(C(=O)NCCN3CCOCC3)cc2-c2ccncc2)c1`, the growth is 55.7% (inactive).

With `COc1cc(Cn2c(-c3nonc3N)nc3ccccc32)ccc1C`, the growth is -3.72% (active).

Regarding `COc1cccc2nc(Nc3cccc(NC(=O)c4cc(N5CCOCC5)cc(C(F)(F)F)c4)c3)ccc12`, the growth was 93.5% (inactive).

Turning to `CCOP(C)(=O)/C(Cc1ccc(OC)c(OC)c1)=N\O` (stereo not given), the growth is 98.1% (inactive).

Turning to `COc1ccc(-c2nn(-c3ccccc3)cc2/C=C2\SC(=O)NC2=O)cc1`, the growth is 88.2% (inactive).

Take `Cc1ccc(C2C=C(c3ccc(Cl)cc3)N=C3SC=CN32)c(Br)c1` (stereo not given): the growth is 104% (inactive).

With `O=C1N/C(=N/O)S/C1=C/c1cn(-c2ccccc2)nc1-c1ccccc1`, the growth is 117% (inactive).

In the case of `CC(C)CCN(CCCNc1c2c(nc3ccccc13)CCCC2)CCC(C)C`, the growth is 102% (inactive).

As for `CCOC(=O)c1cc2c(n1Cc1ccccc1OC)-c1oncc1CCC2`, the growth was 14.4% (inactive).

Regarding `C=CCc1nc2ccccc2s1`, the growth was 105% (inactive).

Consider `CCCCN[C@H]1CC[C@@]2(C)[C@@H](CC[C@@]3(C)[C@H]2[C@H](O)C[C@H]2/C(=C(\CCC=C(C)C)C(=O)OC)[C@@H](OC(C)=O)C[C@@]23C)[C@@H]1C`, for which the growth was 0.474% (active).

Consider `O=C1CCC(=O)N1CC1CC2CCC1C2` (stereo not given), for which the growth is 128% (inactive) and 97.8% (inactive).

For the compound `COc1c(/C(C)=N/N=c2sc(C(C)=O)nn2-c2ccc(Cl)cc2)c(Oc2ccccc2)c(OC)c2occc12`, the growth is 102% (inactive) and 104% (inactive).

As for `CN(C)c1ccc(N=Nc2ccccn2)c(O)c1`, the growth was -36.3% (active).

In the case of `COc1cccc(C2C(C#N)=C(N)Oc3cc4c(cc32)OCO4)c1` (stereo not given), the growth was -45% (active).

Consider `COc1ccc(-c2cn(-c3cccc(C(=O)/C=C/c4ccc(O)c(OC)c4)c3)c(=O)[nH]2)cc1`, for which the growth is -2.62% (active).

Take `CCC1=C[C@]2(C3CC(=O)N(c4ccccc4)C3=O)CC(C(C)(C)C)C[C@@H]2[C@@H]2C(=O)N(c3ccccc3)C(=O)[C@H]12` (stereo not given in full): the growth was 84.1% (inactive).

Regarding `NN1C(=O)CSC1=S`, the growth is 126% (inactive).

For `Cc1ccc(NC(=O)Nc2ccc(Nc3ncnc4sc5c(c34)CCOC5)cc2)cc1Cl`, the growth was 108% (inactive).

For the compound `O=C(NNc1ccc(-c2ccccc2)nn1)c1ccccc1`, the growth was 98.8% (inactive).

For `CC(=O)NC(Cc1ccccc1)C(=O)Oc1ccc2ccccc2c1` (stereo not given), the growth was 110% (inactive) and 83.4% (inactive).

For `C=C(C)[C@@H]1CC[C@]2(C)[C@H](CC=C3[C@@H]4[C@H](C)[C@@H](C)CC[C@]4(CO)CC[C@]32C)[C@@]1(C)CCCN`, the growth was -45.2% (active).

For the compound `N#CCN1C(=O)C2C3=C(CCCC3)SC2N=C1CN1CCCC1` (stereo not given), the growth was 66.3% (inactive).

Regarding `C=CCSc1nnc(NC(=O)CCl)s1`, the growth was 91.5% (inactive).

`COc1cnc2c(c1)C(=O)c1c-2n(CCCNCCO)c(=O)c2ccncc12`: the growth is 16.1% (inactive).

On to `Cc1cc(NS(=O)(=O)c2ccc(N=Nc3cc(N=Nc4ccc(S(=O)(=O)Nc5cc(C)nc(C)n5)cc4)c4c(NC(=O)C(Cl)Cl)cccc4c3OC(=O)C(Cl)Cl)cc2)nc(C)n1` (tested in a mixture with another compound), for which the growth was 116% (inactive) and 98.5% (inactive).

As to `Cc1cc(OC(=O)c2ccc([N+](=O)[O-])cc2)nc2[nH]c(=O)sc12`, the growth is 99.5% (inactive).

As for `COc1cc2cc(Oc3ccc(NC(=O)Nc4ccc(Cl)c(Cl)c4)cc3)c(C)nc2cc1OC`, the growth is 9.64% (active).

Regarding `COc1cc(/C=C/C(=O)c2c(C)nc3ccccc3c2/C=C/c2ccccc2)cc(OC)c1OC`, the growth is -6.84% (active).

Turning to `Nc1c(C(=O)Nc2cccc(Cl)c2Cl)sc2nc3c(cc12)C(=O)CCC3`, the growth was 96.6% (inactive).

`O=C(Nc1ccc(Nc2ccncc2)cc1)c1ccc(Nc2ccnc3ccc([N+](=O)[O-])cc23)cc1[N+](=O)[O-]`: the growth is 88.8% (inactive).

Turning to `CS(=O)(=O)c1ccc(-c2cnn3ccc(-c4cccc(S(=O)(=O)C5CC5)c4)nc23)cc1`, the growth was 24.3% (inactive).

Consider `CCCCCCOc1ccc(C2(Cl)c3ccccc3N(C)c3ccccc32)cc1`, for which the growth is 65.4% (inactive).

Consider `COc1cc2oc(-c3cccc(NC(=O)c4ccccc4)c3)cc(=O)c2c(OC)c1OC`, for which the growth is 60.5% (inactive).

Regarding `Nc1ccc2c(O)cc(S(=O)(=O)O)cc2c1`, the growth was 89.8% (inactive) and 67% (inactive).

Take `CCN(CC)CCCCCCNc1cc(OC)cc2cccnc12`: the growth was -57.3% (active).

Regarding `COc1ccc2c(c1)/C(=C1/S/C(=N/c3nnc(C)s3)NC1=O)C(=O)N2Cc1ccc(Br)cc1`, the growth was 32.5% (inactive).

Consider `Cc1ccc(S(=O)(=O)N2C/C(=C\c3cc(F)cc(F)c3)C(=O)/C(=C/c3cc(F)cc(F)c3)C2)cc1`, for which the growth was 10.9% (inactive).

Consider `Oc1c(Cl)cc(Cl)cc1/C=N/Nc1nnc(N/N=C/c2cc(Cl)cc(Cl)c2O)c2ccccc12`, for which the growth was -24% (active).

Consider `CCN1C[C@@H](C)n2c(c(O)c3c(=O)n(Cc4ccc(F)c(Cl)c4)nc(C(=O)NC)c32)C1=O`, for which the growth is 36.7% (inactive).

These data come from PubChem BioAssay (NCI).
